About 79,000 compounds went through this panel and 15% of them were active in at least one assay; those are over-represented in the sample as a whole. Active and inactive are the calls of the source. Rule as the data show it: active = growth inhibition above about 70%; inactive = the rest.
Assays:
[1] = NCI Yeast Anticancer Drug Screen. Data for the rad14 strain (AID 159);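 also: 0% = growth of vehicle-treated control cultures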; conditions: S. cerevisiae rad14 strain growth inhibition, stronger effect = higher value
Outline: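 Yeast cells carrying a defined DNA-repair defect were exposed to compounds, and growth inhibition was calculated relative to vehicle-treated control cultures.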

[2] = NCI Yeast Anticancer Drug Screen. Data for the sgs1 mgt1 strain (AID 161);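 also: 0% = growth of cultures given vehicle only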; conditions: S. cerevisiae sgs1 mgt1 strain, stronger effect = higher value
Outline: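 Genetically altered yeast, compound exposure, growth inhibition relative to vehicle.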

[3] = NCI Yeast Anticancer Drug Screen. Data for the CLN2oe strain (AID 163);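 also: 0% = growth of vehicle-only control cultures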; conditions: S. cerevisiae CLN2oe strain, stronger effect = higher value
Outline: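 Growth of a genetically modified yeast strain is measured after compound exposure and compared with cultures given vehicle alone.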

[4] = NCI Yeast Anticancer Drug Screen. Data for the cln2 rad14 strain (AID 165);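 also: 0% = growth equal to vehicle treated cultures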; conditions: S. cerevisiae cln2 rad14 strain, stronger effect = higher value
Outline: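 Compounds are applied to the cln2 rad14 yeast strain, and growth is then compared with that of vehicle-treated cultures to give inhibition.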

[5] = NCI Yeast Anticancer Drug Screen. Data for the bub3 strain (AID 167); conditions: S. cerevisiae bub3 mutant strain, stronger effect = higher value
Outline: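 Compounds were applied to a genetically altered yeast strain carrying a cell-cycle control defect. Growth inhibition was scored against vehicle-treated controls.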

[6] = NCI Yeast Anticancer Drug Screen. Data for the wt2 strain (AID 169);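 also: 0% = growth of vehicle-treated yeast cultures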; conditions: S. cerevisiae wt2 strain growth inhibition, stronger effect = higher value
Outline: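 This strain belongs to a panel of yeast strains with defined genetic alterations in DNA damage repair or cell cycle control. Compounds are applied, and growth inhibition is measured against vehicle-treated cultures.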

[7] = NCI Yeast Anticancer Drug Screen. Data for the mlh1 strain (AID 171);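 also: 0% = growth of vehicle-treated control cultures of the same strain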; conditions: S. cerevisiae mlh1 strain growth inhibition, stronger effect = higher value
Outline: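 Growth of the mutant yeast strain after compound exposure, expressed as inhibition relative to vehicle-only controls.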

[8] = NCI Yeast Anticancer Drug Screen. Data for the sgs1 strain (AID 173);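 also: 0% = growth of vehicle-only control cultures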; conditions: S. cerevisiae sgs1 mutant, stronger effect = higher value
Outline: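 Growth of a yeast strain bearing a defined genetic alteration is measured after compound treatment. Inhibition is expressed relative to vehicle-only controls.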

[9] = NCI Yeast Anticancer Drug Screen. Data for the mlh1 rad18 strain (AID 175); conditions: S. cerevisiae mlh1 rad18 strain growth inhibition, stronger effect = higher value
Outline: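 Read-out is yeast growth inhibition, calculated against vehicle-only controls. The compound was applied to a strain engineered with DNA damage repair alterations.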

[10] = NCI Yeast Anticancer Drug Screen. Data for the rad18 strain (AID 177); conditions: S. cerevisiae rad18 mutant growth inhibition, stronger effect = higher value
Outline: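 Growth of the mutant yeast strain after compound exposure, normalised to vehicle-only cultures.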

[11] = NCI Yeast Anticancer Drug Screen. Data for the wt1 strain (AID 149);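 also: 0% = growth of vehicle-treated wt1 cultures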; conditions: S. cerevisiae wt1 strain (SPY 50644) growth inhibition, stronger effect = higher value
Outline: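 Yeast wt1 strain exposed to compounds; growth inhibition measured relative to vehicle-treated controls.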

[12] = NCI Yeast Anticancer Drug Screen. Data for the rad50EPP+ strain (AID 151);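 also: 0% = growth of vehicle-treated control cultures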; conditions: S. cerevisiae rad50 mutant strain, stronger effect = higher value
Outline: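 Compounds were applied to the rad50EPP+ yeast strain, which bears a defined DNA repair alteration, and growth inhibition was determined relative to vehicle-treated cultures.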

[13] = NCI Yeast Anticancer Drug Screen. Data for the mgt1 strain (AID 153); conditions: S. cerevisiae mgt1 mutant growth inhibition, stronger effect = higher value
Outline: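 Strain: mgt1 yeast, one of a set carrying defined DNA damage repair or cell cycle control alterations. Compound-treated growth compared with vehicle.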

[14] = NCI Yeast Anticancer Drug Screen. Data for the rad50 strain (AID 155);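 also: 0% = growth of vehicle-only cultures of the same strain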; conditions: S. cerevisiae rad50 strain growth inhibition, stronger effect = higher value
Outline: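 Yeast carrying a defined DNA repair defect were exposed to test compounds, and growth was compared with vehicle-treated controls to give percent inhibition.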

[15] = NCI Yeast Anticancer Drug Screen. Data for the mec2-1 strain (AID 157); conditions: S. cerevisiae mec2-1 strain, stronger effect = higher value
Outline: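 Strain: mec2-1 (DNA repair/cell cycle alteration). Compound exposure, then growth measured; inhibition expressed relative to vehicle.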

[16] = at 5.0 µM (retest, dose inferred, filed as 0.5)
[17] = at 50.0 µM (retest, dose inferred, filed as 5.0)

Measured: growth inhibition

CCN(CC)CCNc1ccc2nc(C)n3c4ccc(OC)cc4c(=O)c1c23
active: [9]; at 50.0 µM 77.4% | [10]; at 100.0 µM 74%
inactive: [1]; at 100.0 µM 48% | [2]; [16] 13% | [2]; [17] 41% | [2]; at 50.0 µM 18.3% | [3]; at 1.2 µM 1% | [3]; at 3.7 µM 15% | [3]; at 11.0 µM 17% | [3]; at 33.0 µM 21% | [3]; at 100.0 µM 17% | [4]; [16] 25% | [4]; [17] 45% | [4]; at 50.0 µM 28.1% | [5]; at 1.2 µM 11% | [5]; at 3.7 µM 2% | [5]; [16] -31% | [5]; at 11.0 µM -3% | [5]; at 33.0 µM 16% | [5]; [17] 39% | [5]; at 50.0 µM 16.4% | [5]; at 100.0 µM 5% | [6]; at 1.2 µM -22% | [6]; at 3.7 µM -25% | [6]; at 11.0 µM -24% | [6]; at 33.0 µM -15% | [6]; at 100.0 µM -25% | [7]; at 1.2 µM 36% | [7]; at 3.7 µM 27% | [7]; at 11.0 µM 18% | [7]; at 33.0 µM 26% | [7]; at 100.0 µM 16% | [8]; at 1.2 µM 27% | [8]; at 3.7 µM 27% | [8]; at 11.0 µM 26% | [8]; at 33.0 µM 8% | [8]; at 100.0 µM 25% | [9]; [16] 29% | [9]; [17] 56% | [10]; at 1.2 µM 34% | [10]; at 3.7 µM 41% | [10]; at 11.0 µM 57% | [10]; at 33.0 µM 66%

Cc1cc(Cl)ccc1NC(=O)/C(Cl)=C(/Cl)C(=O)O
inactive: [11]; at 1.2 µM 0% | [11]; at 3.7 µM -1% | [11]; at 11.0 µM 0% | [11]; at 33.0 µM 11% | [12]; at 1.2 µM 5% | [12]; at 3.7 µM 11% | [12]; at 11.0 µM 25% | [13]; at 1.2 µM 0% | [13]; at 3.7 µM 5% | [13]; at 11.0 µM 8% | [13]; at 33.0 µM 29% | [14]; at 1.2 µM 1% | [14]; at 3.7 µM 6% | [14]; [16] -1% | [14]; at 11.0 µM 16% | [14]; [17] 22% | [15]; at 1.2 µM 3% | [15]; at 3.7 µM 6% | [15]; [16] 3% | [15]; at 11.0 µM 11% | [15]; at 33.0 µM 51% | [15]; [17] 23% | [1]; at 1.2 µM 2% | [1]; at 3.7 µM 5% | [1]; at 11.0 µM 13% | [1]; at 33.0 µM 34% | [2]; [16] 0% | [2]; [17] 37% | [3]; at 1.2 µM -1% | [3]; at 3.7 µM 3% | [3]; at 11.0 µM 1% | [3]; at 33.0 µM 11% | [4]; [16] -4% | [4]; [17] 11% | [5]; at 1.2 µM 2% | [5]; at 3.7 µM 4% | [5]; [16] 3% | [5]; at 11.0 µM 12% | [5]; at 33.0 µM 56% | [5]; [17] 37% | [6]; at 1.2 µM 0% | [6]; at 3.7 µM 1% | [6]; at 11.0 µM 5% | [6]; at 33.0 µM 18% | [7]; at 1.2 µM -1% | [7]; at 3.7 µM 2% | [7]; at 11.0 µM 5% | [7]; at 33.0 µM 22% | [8]; at 1.2 µM 2% | [8]; at 3.7 µM 2% | [8]; at 11.0 µM 11% | [8]; at 33.0 µM 55% | [9]; [16] 0% | [9]; [17] 17% | [10]; at 1.2 µM -2% | [10]; at 3.7 µM 0% | [10]; at 11.0 µM 11% | [10]; at 33.0 µM 30%
active: [11]; at 100.0 µM 99% | [12]; at 33.0 µM 78% | [12]; at 100.0 µM 99% | [13]; at 100.0 µM 100% | [14]; at 33.0 µM 81% | [14]; at 50.0 µM 99.5% | [14]; at 100.0 µM 99% | [15]; at 50.0 µM 97.7% | [15]; at 100.0 µM 100% | [1]; at 100.0 µM 100% | [2]; at 50.0 µM 99.7% | [3]; at 100.0 µM 99% | [4]; at 50.0 µM 98.8% | [5]; at 50.0 µM 99.6% | [5]; at 100.0 µM 99% | [6]; at 100.0 µM 100% | [7]; at 100.0 µM 100% | [8]; at 100.0 µM 99% | [9]; at 50.0 µM 99.3% | [10]; at 100.0 µM 99%

Source: PubChem BioAssay (NCI)
